PubChem BioAssay (Tox21)
Results filed as inconclusive are left out. Activity calls are given as the source filed them. Unless noted, the call rests on the fitted dose curve.

How the values were obtained:
[1] = Nuclear factor erythroid 2-related factor 2/antioxidant responsive element (Nrf2/ARE) small molecule agonists: qHTS cell viability counter screen in human keratinocytes (AID 1919968; active means well fitted curve in the direction sought with a large enough effect in the repeat runs; an effect the other way counts as inactive or inconclusive; further: nearly all actives have a fitted effect of over 55% in size)
Outline: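 In human HaCaT keratinocytes stably expressing an ARE-driven luciferase, compound exposure lasted 23 h at 37 C under 5% CO2. Viable cells are quantified with a protease-based fluorogenic reagent (CellTiter-Fluor) read 1 h after addition.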

[2] = Nuclear factor erythroid 2-related factor 2/antioxidant responsive element (Nrf2/ARE) small molecule agonists: luciferase reporter gene qHTS assay in human keratinocytes (AID 1919969); further: nearly all actives have a fitted effect of over 35% in size
[3] = molecular target: Gonadotropin-releasing hormone receptor (Homo sapiens) (UniProt P30968); experiment: Human gonadotropin-releasing hormone receptor (GnRHR) small molecule agonists, calcium flux assay in GnRHR-HEK293 cells (AID 1920063); further: nearly all actives have a fitted effect of over 35% in size
Outline: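 Intracellular calcium rise is the read-out: engineered human GnRHR HEK293 cells, dye-loaded, are exposed to DMSO-dissolved compounds and fluorescence at Ex/Em 480/540 is tracked for 3 min.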

[4] = molecular target: KiSS-1 receptor (Homo sapiens) (UniProt Q969F8); experiment: Human kisspeptin (KISS1R) small molecule agonists, calcium flux assay in KISS1R-HEK293 cells (AID 1920064; active means well fitted curve in the direction sought with a large enough effect in the repeat runs; an effect the other way counts as inactive or inconclusive)
Outline: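 Concentration-response testing used 15 concentrations in triplicate on human KISS1R-expressing HEK293 cells. Calcium-dependent fluorescence (Ex/Em 480/540) was followed kinetically for 3 min after compound transfer.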

[5] = G protein-coupled receptor (GPCR) small molecule agonists, calcium flux assay: HEK293 wild type cell line counter screen (AID 1920065)
Outline: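 Fluorescence intensity signals activation. After overnight (18 h) culture and a 1 h calcium dye load at 37 C, compounds are added by pin tool and the plate read at 480/540 nm for 3 min in 1 s steps.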

[6] = p53 small molecule agonists, cell-based qHTS assay with human liver microsomes (AID 1963577);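 further: p53 response element beta-lactamase reporter cells with liver microsomes plus NADPH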
Outline: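 16 h, 37 C exposure of p53RE-bla cells to compounds with human liver microsomes and NADPH (0.5 mg/mL final each); detection via LiveBLAzer mixture, 2 h dark at room temperature.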

[7] = p53 small molecule agonists, cell-based qHTS assay with rat liver microsomes (AID 1963578)
Outline: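 With rat liver microsomes and NADPH present (0.5 mg/mL final each), p53RE-bla cells are treated with compound for 16 h at 37 C. LiveBLAzer detection mixture is then applied for 2 h at room temperature in the dark.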

[8] = p53 small molecule agonists, cell-based qHTS assay with human liver microsomes: qHTS cell viability counter screen (AID 1963579); further: nearly all actives have a fitted effect of over 45% in size
Outline: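 In this multiplexed counter screen, the reporter plates were subsequently treated with CellTiter-Glo so that cell viability, reflected by luminescence, could be recorded for p53RE-bla cells dosed 16 h with compounds under microsomal activation (HLM and NADPH).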

[9] = p53 small molecule agonists, cell-based qHTS assay with rat liver microsomes: qHTS cell viability counter screen (AID 1963580); further: nearly all actives have a fitted effect of over 45% in size
Outline: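 Cytotoxicity counter screen: intracellular ATP read by CellTiter-Glo luminescence in the p53 reporter wells. HCT-116 p53RE-bla cells were treated for 16 h at 37 C alongside rat liver microsomes and NADPH, each 0.5 mg/mL final.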

[10] = p53 small molecule agonists, cell-based qHTS assay: qHTS cell viability counter screen (AID 1963581); further: nearly all actives have a fitted effect of over 45% in size
Outline: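 Luminescence from CellTiter-Glo, reflecting ATP content, serves as the cytotoxicity measure; it is taken after the 2 h reporter substrate step in HCT-116 p53RE-bla cells dosed for 16 h at 37 C.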

[11] = p53 small molecule agonists, cell-based qHTS assay (AID 1963582; active means well fitted activation curve with a large enough effect in the signal ratio in the repeat runs, not every such curve was filed as active; the % refers to the signal ratio)
Outline: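 After plating, p53RE-bla cells sat 5 h in the incubator; compounds or DMSO vehicle were pinned in; a 16 h incubation at 37 C followed; FRET substrate was added and, 2 h later at RT, fluorescence was measured.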

[12] = cAMP Responsive Elements (CRE) small molecule agonists, cell-based qHTS assay (AID 1963590)
Outline: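 Compound exposure lasted 3 h at 37 C/5% CO2 in CRE-bla HEK 293T cells grown in assay medium with 10% dialyzed FBS and 25 mM HEPES. Reporter signal came from LiveBLAzer B/G FRET substrate, 2 h, room temperature.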

[13] = cAMP Responsive Elements (CRE) small molecule antagonists, cell-based qHTS assay (AID 1963591; active means well fitted inhibition curve with a large enough effect in the signal ratio in the repeat runs, not every such curve was filed as active; the % refers to the signal ratio)
Outline: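 Stimulation used NKH477 at a final 0.25 uM for 3 h in compound-treated CRE-bla HEK293T cells, seeded 18 h beforehand. Reporter activity was measured with LiveBLAzer B/G FRET substrate after 2 h at room temperature.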

[14] = molecular target: Beta-2 adrenergic receptor (Homo sapiens) (UniProt P07550); experiment: Adrenergic beta2 receptor (ADRB2) small molecule antagonists, cell-based qHTS assay (AID 1963592); further: series mostly up to about 92 µM; nearly all actives have a fitted effect of over 50% in size
Outline: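 Assay format: CHO-ADRB2 cells, 18-20hr seeding at 37C/5% CO2, then compound plus 1nM isoproterenol agonist mix for 0.5hr RT. Homogeneous time-resolved fluorescence cAMP detection after 1hr, expressed as 665/615 nm ratio.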

[15] = molecular target: Beta-2 adrenergic receptor (Homo sapiens) (UniProt P07550); experiment: Adrenergic beta2 receptor (ADRB2) small molecule agonists, cell-based qHTS assay (AID 1963593);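 further: CHO cells stably overexpressing human ADRB2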
Outline: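 CHO cells stably over-expressing ADRB2 were plated overnight at 37C, then dosed with compounds plus a stimulation mix containing 100uM IBMX and 25uM Ro-20-1724 for 0.5hr at room temperature. cAMP was measured by HTRF competition, 1hr.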

[16] = molecular target: D(2) dopamine receptor (Homo sapiens) (UniProt P14416); experiment: Dopamine D2 receptor (DRD2) small molecule agonists, cell-based qHTS assay (AID 1963594); further: nearly all actives have a fitted effect of over 35% in size
Outline: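 cAMP accumulation in DRD2-HEK293 cells measured by HTRF after 1 h detection; compounds added 10 min before NKH477 (200nM […]) forskolin-analogue stimulation, 30 min at room temperature, with Ro20-1724 present at 0.1 mM final.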

[17] = molecular target: D(2) dopamine receptor (Homo sapiens) (UniProt P14416); experiment: Dopamine D2 receptor (DRD2) small molecule antagonists, cell-based qHTS assay (AID 1963595; active means well fitted inhibition curve with a large enough effect in the signal ratio in the repeat runs, with a control signal flat; the % refers to the signal ratio)
Outline: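 Antagonist mode in DRD2-HEK293 cells: after compound addition with 0.1 mM Ro20-1724, cells received quinpirole (12 nM) and NKH477 (200 nM) for 30 min at room temperature; HTRF cAMP read after 1 h detection.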

[18] = molecular target: 5-hydroxytryptamine receptor 2A (Homo sapiens) (UniProt P28223); experiment: 5-hydroxytryptamine receptor 2A (HTR2A) small molecule agonists, cell-based qHTS assay (AID 1963587); further: nearly all actives have a fitted effect of over 30% in size
Outline: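 Kinetic calcium-flux fluorescence (2 min, 1 sec intervals) after compound addition in agonist mode. HTR2A-CHO cells were cultured 18 h, then dye-loaded 1 h at 37 C.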

[19] = molecular target: Muscarinic acetylcholine receptor M1 (Homo sapiens) (UniProt P11229); experiment: Cholinergic receptor muscarinic 1 (CHRM1) small molecule antagonists, cell-based qHTS assay (AID 1963588); further: nearly all actives have a fitted effect of over 40% in size
Outline: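 Compounds were tested at 15 concentrations in three independent runs. Dye-loaded CHRM1-CHO cells were exposed 5 min at room temperature before stimulation by acetylcholine added at 50nM. Intracellular calcium was read kinetically on FDSS for 3 min.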

[20] = molecular target: Muscarinic acetylcholine receptor M1 (Homo sapiens) (UniProt P11229); experiment: Cholinergic receptor muscarinic 1 (CHRM1) small molecule agonists, cell-based qHTS assay (AID 1963589); further: nearly all actives have a fitted effect of over 35% in size
Outline: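 Fluorescent calcium dye reports M1 activation in stably transfected CHO cells. Compounds, 15 concentrations, added after 1 h dye loading at 37 C; kinetic reading at 1 sec intervals.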

Measured: Potency

Sequence of KiSS-1 receptor (Homo sapiens) (Q969F8 whole entry, looked up): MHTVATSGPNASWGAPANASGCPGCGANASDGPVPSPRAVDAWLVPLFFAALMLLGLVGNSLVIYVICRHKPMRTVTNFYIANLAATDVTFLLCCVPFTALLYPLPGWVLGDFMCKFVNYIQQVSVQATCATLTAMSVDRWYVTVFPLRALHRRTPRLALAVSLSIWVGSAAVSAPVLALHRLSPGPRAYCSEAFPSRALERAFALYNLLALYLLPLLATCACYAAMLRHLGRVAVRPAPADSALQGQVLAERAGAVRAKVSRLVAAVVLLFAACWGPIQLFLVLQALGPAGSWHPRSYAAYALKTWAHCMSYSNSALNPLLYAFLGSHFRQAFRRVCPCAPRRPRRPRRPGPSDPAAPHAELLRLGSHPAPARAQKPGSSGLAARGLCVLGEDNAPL
Sequence of Gonadotropin-releasing hormone receptor (Homo sapiens) (P30968 whole entry, looked up): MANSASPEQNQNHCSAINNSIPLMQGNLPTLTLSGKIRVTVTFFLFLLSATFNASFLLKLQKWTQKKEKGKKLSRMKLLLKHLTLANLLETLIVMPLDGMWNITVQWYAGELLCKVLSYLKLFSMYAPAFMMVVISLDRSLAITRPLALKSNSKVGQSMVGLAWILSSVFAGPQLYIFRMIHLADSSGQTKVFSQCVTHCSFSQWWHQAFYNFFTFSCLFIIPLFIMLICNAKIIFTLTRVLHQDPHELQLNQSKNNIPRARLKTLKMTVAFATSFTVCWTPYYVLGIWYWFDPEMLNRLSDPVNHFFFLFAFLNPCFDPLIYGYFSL
Sequence of Muscarinic acetylcholine receptor M1 (Homo sapiens) (P11229 whole entry, looked up): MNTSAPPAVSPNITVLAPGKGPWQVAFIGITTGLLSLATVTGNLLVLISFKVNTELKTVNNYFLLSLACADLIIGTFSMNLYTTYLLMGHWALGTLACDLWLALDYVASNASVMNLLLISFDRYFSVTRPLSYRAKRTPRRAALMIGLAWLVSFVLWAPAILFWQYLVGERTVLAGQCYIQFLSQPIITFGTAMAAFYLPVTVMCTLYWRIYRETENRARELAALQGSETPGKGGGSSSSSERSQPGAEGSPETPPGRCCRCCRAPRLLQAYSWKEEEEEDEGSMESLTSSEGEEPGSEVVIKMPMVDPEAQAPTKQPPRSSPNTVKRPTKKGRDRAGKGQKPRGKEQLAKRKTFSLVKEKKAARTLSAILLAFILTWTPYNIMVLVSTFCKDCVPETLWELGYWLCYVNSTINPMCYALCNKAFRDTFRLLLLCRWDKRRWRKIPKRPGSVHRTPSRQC
Sequence of D(2) dopamine receptor (Homo sapiens) (P14416 whole entry, looked up): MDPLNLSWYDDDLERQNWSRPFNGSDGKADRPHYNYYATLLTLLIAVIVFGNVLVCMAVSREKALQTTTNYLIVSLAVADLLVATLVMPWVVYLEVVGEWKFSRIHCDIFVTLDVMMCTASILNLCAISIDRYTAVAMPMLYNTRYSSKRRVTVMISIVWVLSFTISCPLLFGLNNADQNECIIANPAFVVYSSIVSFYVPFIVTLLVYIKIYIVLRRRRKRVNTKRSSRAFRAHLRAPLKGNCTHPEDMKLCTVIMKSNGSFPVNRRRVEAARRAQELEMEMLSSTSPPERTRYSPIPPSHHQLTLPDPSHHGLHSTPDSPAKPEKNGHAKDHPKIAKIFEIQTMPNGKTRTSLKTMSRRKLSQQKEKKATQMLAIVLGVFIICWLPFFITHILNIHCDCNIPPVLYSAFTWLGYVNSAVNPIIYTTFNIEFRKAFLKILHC
Sequence of 5-hydroxytryptamine receptor 2A (Homo sapiens) (P28223 whole entry, looked up): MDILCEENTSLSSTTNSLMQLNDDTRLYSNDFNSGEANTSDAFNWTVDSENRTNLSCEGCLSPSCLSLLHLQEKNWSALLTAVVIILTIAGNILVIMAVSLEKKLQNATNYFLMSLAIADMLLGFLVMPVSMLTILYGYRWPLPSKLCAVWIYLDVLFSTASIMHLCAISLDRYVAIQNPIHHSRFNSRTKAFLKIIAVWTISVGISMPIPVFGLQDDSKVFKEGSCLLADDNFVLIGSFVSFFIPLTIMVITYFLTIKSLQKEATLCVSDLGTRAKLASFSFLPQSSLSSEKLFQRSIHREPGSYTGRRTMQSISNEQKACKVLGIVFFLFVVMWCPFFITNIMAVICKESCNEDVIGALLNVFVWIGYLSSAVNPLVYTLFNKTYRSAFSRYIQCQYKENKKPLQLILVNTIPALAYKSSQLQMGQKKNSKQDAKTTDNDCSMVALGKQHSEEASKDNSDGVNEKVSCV
Sequence of Beta-2 adrenergic receptor (Homo sapiens) (P07550 whole entry, looked up): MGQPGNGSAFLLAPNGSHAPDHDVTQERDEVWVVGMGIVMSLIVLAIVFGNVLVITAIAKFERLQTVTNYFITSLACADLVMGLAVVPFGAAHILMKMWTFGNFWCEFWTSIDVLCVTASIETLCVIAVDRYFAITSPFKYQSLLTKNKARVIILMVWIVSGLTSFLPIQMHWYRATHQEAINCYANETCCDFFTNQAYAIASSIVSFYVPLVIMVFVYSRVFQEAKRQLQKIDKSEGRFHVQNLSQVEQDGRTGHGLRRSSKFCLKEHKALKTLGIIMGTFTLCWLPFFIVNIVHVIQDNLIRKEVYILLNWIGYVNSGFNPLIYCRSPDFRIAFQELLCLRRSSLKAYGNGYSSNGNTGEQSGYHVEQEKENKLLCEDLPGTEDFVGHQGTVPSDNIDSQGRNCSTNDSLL

O=c1[nH]c(=O)n([C@H]2CCCO2)cc1F
not listed: [18] | [19] | [20]
inactive: all other assays above

CN(C)c1cc(NC(=O)CNC(C)(C)C)c(O)c2c1C[C@H]1C[C@H]3[C@H](N(C)C)C(=O)C(C(N)=O)=C(O)[C@@]3(O)C(=O)C1=C2O
not listed: [11]
inactive: all other assays above

CC[C@@H]1C[C@H](N(Cc2cc(C(F)(F)F)cc(C(F)(F)F)c2)C(C)=O)c2cc(C(F)(F)F)ccc2N1C(=O)OC(C)C
not listed: [13] | [14]
inactive: all other assays above

Cc1ccc(S(=O)(=O)O)c(C)c1
not listed: [14]
inactive: all other assays above

Cc1[nH]cnc1-c1ccc(Cl)cc1
not listed: [11]
inactive: all other assays above

NCC1(Cc2noc(=O)[nH]2)CCCCC1
not listed: [11]
inactive: all other assays above

CCOC(=O)n1ccn(C)c1=S
not listed: [13] | [14] | [18] | [19] | [20]
inactive: all other assays above
